From PubChem BioAssay AID1159580 (chemical genetic matrix, 2015)
Screen size: about 5,500 compounds; about 2,000 (36%) were called active. About 18% were inconclusive and are not listed. Cut-off read from the data, not from the text of the source: active = normalized growth mostly below about 0.91 (no sharp cut-off); inconclusive = no clear call, values can overlap the other calls; inactive = mostly above about 0.92. The list shows a part of the results.

Assay: chemical genetic growth profiling, strain panel (AID 1159580);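 note: tested at 20 µM; growth read once vehicle control cultures reached saturation at 30 °C; 1 = growth at the plate median or of vehicle wells; lower values mean less growth of the strain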
Settings: growth OD
[1] = S. cerevisiae deletion strains, locus YAL013W, strain DEP1, active compounds read low
[2] = S. cerevisiae deletion strains, locus YGR078C, strain PAC10, active compounds read low
[3] = S. cerevisiae deletion strains, locus YMR263W, strain SAP30, active compounds read low
[4] = S. cerevisiae deletion strains, locus YNL322C, strain KRE1, active compounds read low
[5] = S. cerevisiae deletion strains, locus YPL055C, strain LGE1, active compounds read low
[6] = S. cerevisiae deletion strains, locus YPL241C, strain CIN2, active compounds read low
[7] = S. cerevisiae deletion strains, locus YHR030C, strain SLT2, active compounds read low

Measured: normalized growth

O=C(O)[C@@H]1C[C@@H](C(=O)O)N1
inactive: [1] 1.02 | S. cerevisiae deletion strains, locus YAL040C, strain CLN3, active compounds read low 1.08 | S. cerevisiae deletion strains, locus YCL061C, strain MRC1 (second series), active compounds read low 1 | S. cerevisiae deletion strains, locus YER002W, strain NOP16, active compounds read low 1 | [2] 1.01 | S. cerevisiae deletion strains, locus YGR229C, strain SMI1, active compounds read low 0.986 | [3] 0.997 | S. cerevisiae deletion strains, locus YNL175C, strain NOP13, active compounds read low 1 | S. cerevisiae deletion strains, locus YNL197C, strain WHI3, active compounds read low 1.02 | S. cerevisiae deletion strains, locus YNL224C, strain SQS1, active compounds read low 0.978 | [4] 0.986 | S. cerevisiae deletion strains, locus YOR083W, strain WHI5 (second series), active compounds read low 1.03 | [5] 1.02 | [6] 0.992

CSc1sc(C#N)c2c1C(O)CCC2 (configuration not stated)
inactive: [1] 0.988 | S. cerevisiae deletion strains, locus YBR229C, strain ROT2, active compounds read low 0.973 | S. cerevisiae deletion strains, locus YDL101C, strain DUN1, active compounds read low 0.977 | S. cerevisiae deletion strains, locus YDR150W, strain NUM1, active compounds read low 0.948 | S. cerevisiae deletion strains, locus YEL061C, strain CIN8, active compounds read low 0.993 | [2] 0.983 | [7] 0.931 | S. cerevisiae deletion strains, locus YHR087W, strain rtc3, active compounds read low 0.968 | S. cerevisiae deletion strains, locus YJR043C, strain POL32, active compounds read low 0.961 | S. cerevisiae deletion strains, locus YJR075W, strain HOC1, active compounds read low 0.96 | S. cerevisiae deletion strains, locus YKL190W, strain CNB1, active compounds read low 0.992 | S. cerevisiae deletion strains, locus YLR039C, strain RIC1, active compounds read low 1.01 | S. cerevisiae deletion strains, locus YLR058C, strain SHM2 (second series), active compounds read low 0.982 | S. cerevisiae deletion strains, locus YLR085C, strain ARP6, active compounds read low 1.03 | S. cerevisiae deletion strains, locus YLR262C, strain YPT6, active compounds read low 1.01 | S. cerevisiae deletion strains, locus YML094W, strain GIM5, active compounds read low 1 | S. cerevisiae deletion strains, locus YMR219W, strain ESC1, active compounds read low 0.985 | [3] 0.95 | S. cerevisiae deletion strains, locus YNL128W, strain TEP1, active compounds read low 0.975 | S. cerevisiae deletion strains, locus YNL153C, strain GIM3, active compounds read low 0.976 | S. cerevisiae deletion strains, locus YNL298W, strain CLA4 (second series), active compounds read low 0.964 | [4] 1 | S. cerevisiae deletion strains, locus YNR030W, strain Alg12, active compounds read low 0.974 | S. cerevisiae deletion strains, locus YOL006C, strain TOP1, active compounds read low 0.959 | [5] 0.902 | [6] 0.982 | S. cerevisiae deletion strains, locus YPR135W, strain CTF4, active compounds read low 0.94 | S. cerevisiae strains, strain wild type, active compounds read low 0.984

CC(C)(C)NC[C@H](O)c1ccc(O)c(CO)c1
inactive: S. cerevisiae deletion strains, locus YAL021C, strain ccr4, active compounds read low 1.02 | S. cerevisiae deletion strains, locus YAL026C, strain drs2, active compounds read low 1.03 | S. cerevisiae deletion strains, locus YAL030W, strain snc1, active compounds read low 1.02 | S. cerevisiae deletion strains, locus YBL061C, strain skt5, active compounds read low 1.01 | S. cerevisiae deletion strains, locus YBR009C, strain hhf1, active compounds read low 1.03 | S. cerevisiae deletion strains, locus YBR023C, strain chs3, active compounds read low 1.02 | S. cerevisiae deletion strains, locus YBR171W, strain sec66, active compounds read low 1.04 | S. cerevisiae deletion strains, locus YBR231C, strain swc5, active compounds read low 1.03 | S. cerevisiae deletion strains, locus YBR279W, strain paf1, active compounds read low 1.02 | S. cerevisiae deletion strains, locus YCL011C, strain gbp2, active compounds read low 1.02 | S. cerevisiae deletion strains, locus YCL016C, strain dcc1, active compounds read low 1.02 | S. cerevisiae deletion strains, locus YCL061C, strain MRC1, active compounds read low 1.01 | S. cerevisiae deletion strains, locus YCL069W, strain vba3, active compounds read low 1.02 | S. cerevisiae deletion strains, locus YCR088W, strain abp1, active compounds read low 1.02 | S. cerevisiae deletion strains, locus YDL005C, strain med2, active compounds read low 1.02 | S. cerevisiae deletion strains, locus YDL040C, strain nat1, active compounds read low 1.02 | S. cerevisiae deletion strains, locus YDR001C, strain nth1, active compounds read low 1.01 | S. cerevisiae deletion strains, locus YDR069C, strain doa4, active compounds read low 1.04 | S. cerevisiae deletion strains, locus YDR137W, strain rgp1, active compounds read low 1.06 | S. cerevisiae deletion strains, locus YDR159W, strain sac3, active compounds read low 1.04 | S. cerevisiae deletion strains, locus YDR195W, strain ref2 1.02 | S. cerevisiae deletion strains, locus YDR297W, strain sur2, active compounds read low 1.05 | S. cerevisiae deletion strains, locus YDR334W, strain swr1, active compounds read low 1.02 | S. cerevisiae deletion strains, locus YDR335W, strain msn5, active compounds read low 1.01 | S. cerevisiae deletion strains, locus YDR392W, strain spt3, active compounds read low 0.992 | S. cerevisiae deletion strains, locus YEL003W, strain gim4, active compounds read low 1.01 | S. cerevisiae deletion strains, locus YEL037C, strain rad23, active compounds read low 1 | S. cerevisiae deletion strains, locus YEL061C, strain CIN8 (second series), active compounds read low 1.01 | S. cerevisiae deletion strains, locus YER015W, strain faa2, active compounds read low 1.02 | S. cerevisiae deletion strains, locus YER016W, strain bim1, active compounds read low 1.03 | S. cerevisiae deletion strains, locus YER111C, strain swi4, active compounds read low 1.02 | S. cerevisiae deletion strains, locus YER155C, strain BEM2 (second series), active compounds read low 1.03 | S. cerevisiae deletion strains, locus YFR010W, strain ubp6, active compounds read low 1.02 | S. cerevisiae deletion strains, locus YGL167C, strain pmr1, active compounds read low 1.01 | S. cerevisiae deletion strains, locus YGL173C, strain kem1, active compounds read low 1.03 | S. cerevisiae deletion strains, locus YGL227W, strain vid30, active compounds read low 1.01 | S. cerevisiae deletion strains, locus YGL240W, strain doc1, active compounds read low 1.02 | S. cerevisiae deletion strains, locus YGL253W, strain hxk2, active compounds read low 1.01 | S. cerevisiae deletion strains, locus YHR013C, strain ard1, active compounds read low 1.04 | S. cerevisiae deletion strains, locus YHR027C, strain rpn1, active compounds read low 1.02 | [7] 0.999 | S. cerevisiae deletion strains, locus YHR079C, strain IRE1, active compounds read low 0.97 | S. cerevisiae deletion strains, locus YHR142W, strain chs7, active compounds read low 1.01 | S. cerevisiae deletion strains, locus YJL092W, strain hpr5, active compounds read low 1.02 | S. cerevisiae deletion strains, locus YJL095W, strain BCK1 (second series), active compounds read low 1.01 | S. cerevisiae deletion strains, locus YJL095W, strain BCK1, active compounds read low 0.966 | S. cerevisiae deletion strains, locus YJL115W, strain asf1, active compounds read low 1.02 | S. cerevisiae deletion strains, locus YJL129C, strain trk1, active compounds read low 1.03 | S. cerevisiae deletion strains, locus YJL154C, strain vps35, active compounds read low 1.02 | S. cerevisiae deletion strains, locus YJL164C, strain tpk1, active compounds read low 1.02 | S. cerevisiae deletion strains, locus YJL166W, strain qcr8, active compounds read low 1.02 | S. cerevisiae deletion strains, locus YJL187C, strain SWE1, active compounds read low 1.02 | S. cerevisiae deletion strains, locus YJR066W, strain TOR1, active compounds read low 0.955 | S. cerevisiae deletion strains, locus YKL160W, strain elf1, active compounds read low 1.02 | S. cerevisiae deletion strains, locus YKR026C, strain gcn3, active compounds read low 1.01 | S. cerevisiae deletion strains, locus YKR091W, strain srl3, active compounds read low 1.02 | S. cerevisiae deletion strains, locus YLL001W, strain dnm1, active compounds read low 1.03 | S. cerevisiae deletion strains, locus YLL026W, active compounds read low 1.03 | S. cerevisiae deletion strains, locus YLL041C, strain sdh2, active compounds read low 1.02 | S. cerevisiae deletion strains, locus YLR027C, strain aat2, active compounds read low 1.02 | S. cerevisiae deletion strains, locus YLR113W, strain HOG1, active compounds read low 0.976 | S. cerevisiae deletion strains, locus YLR221C, strain rsa3, active compounds read low 1.02 | S. cerevisiae deletion strains, locus YLR258W, strain gsy2, active compounds read low 1.03 | S. cerevisiae deletion strains, locus YLR262C, strain YPT6 (second series), active compounds read low 1.03 | S. cerevisiae deletion strains, locus YLR320W, strain mms22, active compounds read low 1.02 | S. cerevisiae deletion strains, locus YLR342W, strain FKS1, active compounds read low 1.03 | S. cerevisiae deletion strains, locus YLR357W, strain rsc2, active compounds read low 1.06 | S. cerevisiae deletion strains, locus YLR370C, strain arc18, active compounds read low 1.02 | S. cerevisiae deletion strains, locus YLR384C, strain iki3, active compounds read low 1.02 | S. cerevisiae deletion strains, locus YML120C, strain ndi1, active compounds read low 1.01 | S. cerevisiae deletion strains, locus YMR058W, strain fet3, active compounds read low 1.02 | S. cerevisiae deletion strains, locus YMR125W, strain sto1, active compounds read low 1.03 | S. cerevisiae deletion strains, locus YMR129W, active compounds read low 1 | S. cerevisiae deletion strains, locus YMR205C, strain PFK2, active compounds read low 1.02 | S. cerevisiae deletion strains, locus YMR231W, strain pep5, active compounds read low 1.03 | S. cerevisiae deletion strains, locus YNL071W, strain lat1, active compounds read low 1.02 | S. cerevisiae deletion strains, locus YNL183C, strain NPR1, active compounds read low 0.912 | S. cerevisiae deletion strains, locus YNL209W, strain ssb2, active compounds read low 1.02 | S. cerevisiae deletion strains, locus YNL248C, strain rpa49, active compounds read low 1.01 | S. cerevisiae deletion strains, locus YNL322C, strain KRE1 (second series), active compounds read low 1.01 | S. cerevisiae deletion strains, locus YNR049C, strain mso1, active compounds read low 1.02 | S. cerevisiae deletion strains, locus YOR001W, strain rrp6, active compounds read low 1.02 | S. cerevisiae deletion strains, locus YOR070C, strain gyp1, active compounds read low 1.01 | S. cerevisiae deletion strains, locus YOR080W, strain dia2, active compounds read low 1.02 | S. cerevisiae deletion strains, locus YOR083W, strain WHI5, active compounds read low 1.01 | S. cerevisiae deletion strains, locus YOR106W, strain vam3, active compounds read low 1.02 | S. cerevisiae deletion strains, locus YOR231W, strain MKK1, active compounds read low 0.973 | S. cerevisiae deletion strains, locus YOR265W, strain rbl2, active compounds read low 1.01 | S. cerevisiae deletion strains, locus YOR270C, strain vph1, active compounds read low 1.07 | S. cerevisiae deletion strains, locus YOR290C, strain snf2, active compounds read low 1.03 | S. cerevisiae deletion strains, locus YPL051W, strain arl3, active compounds read low 1.02 | S. cerevisiae deletion strains, locus YPL078C, strain atp4, active compounds read low 1.02 | S. cerevisiae deletion strains, locus YPL106C, strain sse1, active compounds read low 1.03 | S. cerevisiae deletion strains, locus YPL240C, strain hsp82, active compounds read low 1.02 | S. cerevisiae deletion strains, locus YPL256C, strain CLN2, active compounds read low 0.971
